Test results from the supplement of paper PMC11732987, “Enantioselective OTUD7B fragment discovery through chemoproteomics screening and high-throughput optimisation” (Communications Chemistry, 2025).

Assays:
Experiment in all cases: log2 ratio of Biotin-Ahx-Ub-VS probe labelling (fragment/DMSO); higher = less target engagement (more negative = stronger competition), active = hit call of the paper (q ≤ 0.05, log2 ratio ≤ -1)
Conditions in all cases: compound concentration: 200 uM; treatment time: 3 h
[1] = target: T1, USP42 (UniProt Q9H9J4)
T1 sequence (whole entry): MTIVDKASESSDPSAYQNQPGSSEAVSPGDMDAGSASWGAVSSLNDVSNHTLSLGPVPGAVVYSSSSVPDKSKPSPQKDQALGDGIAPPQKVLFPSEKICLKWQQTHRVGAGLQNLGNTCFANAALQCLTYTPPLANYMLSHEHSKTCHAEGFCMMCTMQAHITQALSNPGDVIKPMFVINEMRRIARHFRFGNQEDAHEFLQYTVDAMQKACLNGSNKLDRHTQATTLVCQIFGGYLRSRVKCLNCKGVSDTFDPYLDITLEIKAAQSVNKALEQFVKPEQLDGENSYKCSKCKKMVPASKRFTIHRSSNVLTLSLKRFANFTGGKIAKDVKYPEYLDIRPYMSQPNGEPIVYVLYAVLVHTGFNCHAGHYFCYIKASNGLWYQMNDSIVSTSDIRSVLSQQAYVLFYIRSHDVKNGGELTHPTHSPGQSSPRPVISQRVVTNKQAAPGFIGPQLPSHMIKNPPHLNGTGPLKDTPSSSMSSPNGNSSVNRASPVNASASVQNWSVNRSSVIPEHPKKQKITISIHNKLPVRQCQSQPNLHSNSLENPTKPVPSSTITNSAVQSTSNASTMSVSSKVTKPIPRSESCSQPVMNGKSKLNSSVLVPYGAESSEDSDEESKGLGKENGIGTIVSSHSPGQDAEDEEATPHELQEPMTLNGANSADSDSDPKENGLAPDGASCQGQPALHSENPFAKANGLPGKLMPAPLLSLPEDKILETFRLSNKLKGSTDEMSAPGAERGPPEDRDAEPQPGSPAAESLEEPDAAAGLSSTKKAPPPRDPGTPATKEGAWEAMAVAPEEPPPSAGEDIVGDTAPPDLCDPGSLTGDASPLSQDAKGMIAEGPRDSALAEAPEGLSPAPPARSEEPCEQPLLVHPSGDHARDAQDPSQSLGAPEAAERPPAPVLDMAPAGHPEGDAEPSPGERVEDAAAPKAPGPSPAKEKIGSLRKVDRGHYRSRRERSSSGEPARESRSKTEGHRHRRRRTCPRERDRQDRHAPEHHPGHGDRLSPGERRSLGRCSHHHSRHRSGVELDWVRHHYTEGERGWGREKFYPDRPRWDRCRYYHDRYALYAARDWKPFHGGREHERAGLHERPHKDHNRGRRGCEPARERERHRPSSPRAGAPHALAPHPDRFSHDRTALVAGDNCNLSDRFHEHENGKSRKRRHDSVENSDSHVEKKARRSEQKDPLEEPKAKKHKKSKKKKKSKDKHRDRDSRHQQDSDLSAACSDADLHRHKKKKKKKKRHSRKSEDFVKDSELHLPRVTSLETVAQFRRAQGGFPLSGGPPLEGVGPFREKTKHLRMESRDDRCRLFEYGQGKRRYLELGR
In short: (§1)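 Each value is an average log2 ratio of fragment to vehicle, tested by unpaired t-test. The underlying Spectronaut label-free quantities were global-median-normalised, and only proteins with ≥2 unique peptides were included. Triplicate HEK293T lysate samples (495 µg) were exposed to fragment at 200 µM or vehicle for 3 h, then to Biotin-Ahx-Ub-VS at 0.5 µM final for 1 h, before NeutrAvidin enrichment of labelled DUBs, LysC and trypsin digestion, and diaPASEF LC-MS/MS.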

[2] = target: USP46 (UniProt P62068)
Chain of USP46 (P62068 whole entry): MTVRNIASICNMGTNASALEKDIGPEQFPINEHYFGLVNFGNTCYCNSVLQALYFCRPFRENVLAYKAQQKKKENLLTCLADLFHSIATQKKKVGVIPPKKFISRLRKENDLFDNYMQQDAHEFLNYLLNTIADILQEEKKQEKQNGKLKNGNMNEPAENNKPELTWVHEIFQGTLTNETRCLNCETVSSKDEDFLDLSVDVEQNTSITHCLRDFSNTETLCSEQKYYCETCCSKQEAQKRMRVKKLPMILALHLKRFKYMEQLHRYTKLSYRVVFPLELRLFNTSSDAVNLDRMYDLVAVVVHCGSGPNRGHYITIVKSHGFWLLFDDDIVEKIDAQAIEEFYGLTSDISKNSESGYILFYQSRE
In short: as §1

[3] = target: T2, USP47 (UniProt Q96K76)
T2 sequence (whole entry): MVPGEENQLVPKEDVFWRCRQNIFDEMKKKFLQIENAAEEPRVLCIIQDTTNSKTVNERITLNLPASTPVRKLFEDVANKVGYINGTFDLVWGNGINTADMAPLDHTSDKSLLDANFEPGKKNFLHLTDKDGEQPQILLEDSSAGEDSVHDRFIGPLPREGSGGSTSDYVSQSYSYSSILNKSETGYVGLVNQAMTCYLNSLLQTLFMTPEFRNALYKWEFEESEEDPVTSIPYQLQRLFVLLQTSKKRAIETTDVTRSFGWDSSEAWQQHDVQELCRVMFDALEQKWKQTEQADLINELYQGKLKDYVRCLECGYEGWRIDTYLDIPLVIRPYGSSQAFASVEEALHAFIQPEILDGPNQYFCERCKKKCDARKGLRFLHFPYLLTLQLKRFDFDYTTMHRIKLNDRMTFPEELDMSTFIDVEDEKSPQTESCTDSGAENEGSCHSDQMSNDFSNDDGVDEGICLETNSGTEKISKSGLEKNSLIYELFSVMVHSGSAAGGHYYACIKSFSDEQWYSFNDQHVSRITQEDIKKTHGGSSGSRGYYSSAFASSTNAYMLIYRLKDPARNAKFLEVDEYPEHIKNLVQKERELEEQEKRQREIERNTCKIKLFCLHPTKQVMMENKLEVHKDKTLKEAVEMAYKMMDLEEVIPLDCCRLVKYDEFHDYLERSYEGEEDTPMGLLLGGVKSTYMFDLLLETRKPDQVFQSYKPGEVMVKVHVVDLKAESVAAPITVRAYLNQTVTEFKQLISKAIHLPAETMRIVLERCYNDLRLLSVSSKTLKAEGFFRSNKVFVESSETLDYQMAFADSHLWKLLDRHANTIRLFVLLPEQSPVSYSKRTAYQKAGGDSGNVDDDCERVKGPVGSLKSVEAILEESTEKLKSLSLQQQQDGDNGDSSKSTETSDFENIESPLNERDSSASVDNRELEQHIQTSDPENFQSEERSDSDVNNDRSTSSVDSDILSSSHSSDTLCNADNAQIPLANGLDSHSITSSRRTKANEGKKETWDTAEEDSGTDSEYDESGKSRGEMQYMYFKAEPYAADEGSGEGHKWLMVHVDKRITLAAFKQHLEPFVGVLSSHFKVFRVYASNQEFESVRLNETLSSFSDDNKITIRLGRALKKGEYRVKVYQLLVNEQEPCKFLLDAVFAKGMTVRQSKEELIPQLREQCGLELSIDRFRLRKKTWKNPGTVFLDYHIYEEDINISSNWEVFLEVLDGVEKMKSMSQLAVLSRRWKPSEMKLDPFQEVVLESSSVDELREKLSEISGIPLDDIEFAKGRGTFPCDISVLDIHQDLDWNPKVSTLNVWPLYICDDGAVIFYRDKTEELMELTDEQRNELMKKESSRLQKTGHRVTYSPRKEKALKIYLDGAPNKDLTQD
In short: as §1

[4] = target: T3, USP48 (UniProt Q86UV5)
T3 sequence (whole entry): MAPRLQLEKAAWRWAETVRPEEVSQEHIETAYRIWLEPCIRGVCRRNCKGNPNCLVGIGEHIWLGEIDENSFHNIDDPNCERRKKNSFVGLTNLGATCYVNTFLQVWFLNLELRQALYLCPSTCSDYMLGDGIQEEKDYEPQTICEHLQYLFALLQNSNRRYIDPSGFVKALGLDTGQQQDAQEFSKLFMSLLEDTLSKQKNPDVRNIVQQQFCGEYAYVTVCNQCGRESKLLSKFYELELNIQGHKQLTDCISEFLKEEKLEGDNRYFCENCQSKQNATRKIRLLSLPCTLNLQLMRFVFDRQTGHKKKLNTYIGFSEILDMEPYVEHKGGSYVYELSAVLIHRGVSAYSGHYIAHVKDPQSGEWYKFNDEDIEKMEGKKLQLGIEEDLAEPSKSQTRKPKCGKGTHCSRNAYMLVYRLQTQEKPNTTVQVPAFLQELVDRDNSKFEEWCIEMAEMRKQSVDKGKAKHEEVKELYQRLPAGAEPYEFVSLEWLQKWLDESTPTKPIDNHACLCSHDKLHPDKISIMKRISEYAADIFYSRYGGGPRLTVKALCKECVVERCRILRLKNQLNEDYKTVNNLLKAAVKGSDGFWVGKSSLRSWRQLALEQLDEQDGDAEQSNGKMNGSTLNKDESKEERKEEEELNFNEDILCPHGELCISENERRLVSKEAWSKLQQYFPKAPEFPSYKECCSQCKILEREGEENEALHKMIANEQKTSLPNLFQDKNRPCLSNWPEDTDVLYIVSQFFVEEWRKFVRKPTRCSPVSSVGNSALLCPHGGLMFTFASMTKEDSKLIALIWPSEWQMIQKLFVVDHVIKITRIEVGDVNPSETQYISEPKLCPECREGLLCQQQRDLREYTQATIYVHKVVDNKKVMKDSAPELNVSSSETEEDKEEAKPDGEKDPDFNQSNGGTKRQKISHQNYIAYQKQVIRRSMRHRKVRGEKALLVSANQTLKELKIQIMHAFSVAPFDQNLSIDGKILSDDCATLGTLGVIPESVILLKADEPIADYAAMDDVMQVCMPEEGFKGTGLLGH
In short: as §1

[5] = target: T4, USP5 (UniProt P45974)
T4 sequence (whole entry): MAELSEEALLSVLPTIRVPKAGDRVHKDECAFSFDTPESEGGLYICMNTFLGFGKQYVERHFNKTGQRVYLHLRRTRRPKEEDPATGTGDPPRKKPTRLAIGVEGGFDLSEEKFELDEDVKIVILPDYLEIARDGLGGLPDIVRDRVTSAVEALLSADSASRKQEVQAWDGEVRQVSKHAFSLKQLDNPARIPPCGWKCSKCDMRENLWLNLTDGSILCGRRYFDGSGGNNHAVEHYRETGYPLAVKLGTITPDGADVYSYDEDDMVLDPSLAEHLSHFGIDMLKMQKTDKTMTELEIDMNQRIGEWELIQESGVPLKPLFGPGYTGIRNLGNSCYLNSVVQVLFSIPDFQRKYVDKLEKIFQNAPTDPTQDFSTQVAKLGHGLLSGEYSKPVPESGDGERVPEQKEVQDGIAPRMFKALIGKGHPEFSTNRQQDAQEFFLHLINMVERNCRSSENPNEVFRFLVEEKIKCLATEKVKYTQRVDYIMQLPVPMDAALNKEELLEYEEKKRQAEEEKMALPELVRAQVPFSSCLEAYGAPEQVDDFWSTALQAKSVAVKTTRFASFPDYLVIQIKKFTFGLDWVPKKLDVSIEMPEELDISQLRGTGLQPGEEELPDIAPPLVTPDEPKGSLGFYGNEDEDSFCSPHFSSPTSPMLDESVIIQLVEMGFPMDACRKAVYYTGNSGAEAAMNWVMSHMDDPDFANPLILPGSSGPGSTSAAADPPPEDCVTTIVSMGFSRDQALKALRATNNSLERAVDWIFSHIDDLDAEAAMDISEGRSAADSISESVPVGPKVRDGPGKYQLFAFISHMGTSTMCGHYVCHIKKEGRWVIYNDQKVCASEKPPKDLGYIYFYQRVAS
In short: as §1

[6] = target: USP54 (UniProt Q70EL1)
Chain of USP54 (Q70EL1 whole entry): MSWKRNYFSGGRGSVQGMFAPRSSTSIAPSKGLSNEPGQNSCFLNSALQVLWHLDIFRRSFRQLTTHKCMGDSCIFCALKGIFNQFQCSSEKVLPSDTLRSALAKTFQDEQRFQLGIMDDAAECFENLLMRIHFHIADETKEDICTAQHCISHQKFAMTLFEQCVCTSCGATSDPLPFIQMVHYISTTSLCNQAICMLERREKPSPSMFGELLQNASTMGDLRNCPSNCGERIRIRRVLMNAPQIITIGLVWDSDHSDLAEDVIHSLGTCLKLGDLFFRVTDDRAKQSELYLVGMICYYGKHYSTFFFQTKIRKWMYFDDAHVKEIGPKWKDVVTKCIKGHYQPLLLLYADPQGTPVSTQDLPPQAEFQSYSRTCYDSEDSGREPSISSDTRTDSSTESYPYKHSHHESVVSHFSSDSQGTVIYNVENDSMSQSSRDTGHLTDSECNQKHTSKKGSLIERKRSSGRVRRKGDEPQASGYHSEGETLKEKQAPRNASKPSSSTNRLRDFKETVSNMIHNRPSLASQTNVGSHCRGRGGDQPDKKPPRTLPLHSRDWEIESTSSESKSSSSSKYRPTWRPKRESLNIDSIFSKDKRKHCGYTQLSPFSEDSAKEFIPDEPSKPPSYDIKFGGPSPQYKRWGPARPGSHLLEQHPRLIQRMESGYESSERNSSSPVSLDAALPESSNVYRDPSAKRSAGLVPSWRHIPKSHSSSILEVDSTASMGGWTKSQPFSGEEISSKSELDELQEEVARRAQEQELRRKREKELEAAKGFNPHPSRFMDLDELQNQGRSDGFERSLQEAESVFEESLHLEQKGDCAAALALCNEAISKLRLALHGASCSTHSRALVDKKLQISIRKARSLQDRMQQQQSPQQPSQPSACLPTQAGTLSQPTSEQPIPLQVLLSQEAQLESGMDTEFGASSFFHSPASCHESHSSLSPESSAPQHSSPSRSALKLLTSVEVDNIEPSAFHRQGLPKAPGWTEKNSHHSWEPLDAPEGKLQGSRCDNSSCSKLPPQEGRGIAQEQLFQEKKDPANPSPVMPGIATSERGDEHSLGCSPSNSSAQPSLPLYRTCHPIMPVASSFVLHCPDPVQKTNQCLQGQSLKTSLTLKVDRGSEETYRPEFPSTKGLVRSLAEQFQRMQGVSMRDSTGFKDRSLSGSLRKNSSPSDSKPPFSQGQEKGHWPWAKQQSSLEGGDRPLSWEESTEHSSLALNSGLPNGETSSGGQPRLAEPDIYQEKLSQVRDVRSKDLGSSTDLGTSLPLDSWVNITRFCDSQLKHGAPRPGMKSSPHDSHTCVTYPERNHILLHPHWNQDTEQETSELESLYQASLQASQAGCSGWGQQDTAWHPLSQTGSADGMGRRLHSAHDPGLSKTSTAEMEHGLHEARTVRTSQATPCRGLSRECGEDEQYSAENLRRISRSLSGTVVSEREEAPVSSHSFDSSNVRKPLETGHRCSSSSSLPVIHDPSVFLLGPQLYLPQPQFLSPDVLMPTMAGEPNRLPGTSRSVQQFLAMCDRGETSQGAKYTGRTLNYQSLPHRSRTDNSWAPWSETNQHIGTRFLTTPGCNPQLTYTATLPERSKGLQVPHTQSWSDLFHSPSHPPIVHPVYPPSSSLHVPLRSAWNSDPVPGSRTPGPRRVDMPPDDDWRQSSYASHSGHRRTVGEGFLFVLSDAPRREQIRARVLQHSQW
In short: as §1

[7] = target: USP7 (UniProt Q93009)
Chain of USP7 (Q93009 whole entry, looked up): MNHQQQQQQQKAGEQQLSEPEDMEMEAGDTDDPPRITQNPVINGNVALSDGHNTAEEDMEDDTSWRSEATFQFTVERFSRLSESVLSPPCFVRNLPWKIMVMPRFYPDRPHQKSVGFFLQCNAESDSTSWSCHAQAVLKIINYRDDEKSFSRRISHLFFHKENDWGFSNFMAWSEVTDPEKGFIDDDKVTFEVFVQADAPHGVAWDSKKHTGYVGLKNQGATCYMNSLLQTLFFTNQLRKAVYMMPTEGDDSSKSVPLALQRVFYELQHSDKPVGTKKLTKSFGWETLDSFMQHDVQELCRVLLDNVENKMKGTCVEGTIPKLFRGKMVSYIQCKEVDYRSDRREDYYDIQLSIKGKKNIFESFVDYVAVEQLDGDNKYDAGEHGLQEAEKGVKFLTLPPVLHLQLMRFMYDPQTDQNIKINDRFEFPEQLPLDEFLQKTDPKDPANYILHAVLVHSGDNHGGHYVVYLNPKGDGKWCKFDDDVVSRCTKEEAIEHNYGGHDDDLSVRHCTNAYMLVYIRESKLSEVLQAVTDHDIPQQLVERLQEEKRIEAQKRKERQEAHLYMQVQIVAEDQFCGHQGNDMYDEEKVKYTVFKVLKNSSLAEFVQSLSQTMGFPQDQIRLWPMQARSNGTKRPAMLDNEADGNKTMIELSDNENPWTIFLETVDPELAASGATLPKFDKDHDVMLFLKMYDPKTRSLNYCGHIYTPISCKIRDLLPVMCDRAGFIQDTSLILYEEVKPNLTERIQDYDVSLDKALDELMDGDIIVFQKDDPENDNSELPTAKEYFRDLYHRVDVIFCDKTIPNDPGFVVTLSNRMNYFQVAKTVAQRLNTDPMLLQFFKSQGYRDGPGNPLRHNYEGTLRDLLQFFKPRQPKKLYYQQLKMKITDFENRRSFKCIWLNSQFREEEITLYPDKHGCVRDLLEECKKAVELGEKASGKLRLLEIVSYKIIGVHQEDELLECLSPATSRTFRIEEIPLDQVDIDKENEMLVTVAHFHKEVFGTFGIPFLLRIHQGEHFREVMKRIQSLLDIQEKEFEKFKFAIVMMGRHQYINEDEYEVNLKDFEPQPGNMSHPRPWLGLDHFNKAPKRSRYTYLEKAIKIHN
In short: as §1

[8] = target: T5, USP8 (UniProt P40818)
T5 sequence (whole entry): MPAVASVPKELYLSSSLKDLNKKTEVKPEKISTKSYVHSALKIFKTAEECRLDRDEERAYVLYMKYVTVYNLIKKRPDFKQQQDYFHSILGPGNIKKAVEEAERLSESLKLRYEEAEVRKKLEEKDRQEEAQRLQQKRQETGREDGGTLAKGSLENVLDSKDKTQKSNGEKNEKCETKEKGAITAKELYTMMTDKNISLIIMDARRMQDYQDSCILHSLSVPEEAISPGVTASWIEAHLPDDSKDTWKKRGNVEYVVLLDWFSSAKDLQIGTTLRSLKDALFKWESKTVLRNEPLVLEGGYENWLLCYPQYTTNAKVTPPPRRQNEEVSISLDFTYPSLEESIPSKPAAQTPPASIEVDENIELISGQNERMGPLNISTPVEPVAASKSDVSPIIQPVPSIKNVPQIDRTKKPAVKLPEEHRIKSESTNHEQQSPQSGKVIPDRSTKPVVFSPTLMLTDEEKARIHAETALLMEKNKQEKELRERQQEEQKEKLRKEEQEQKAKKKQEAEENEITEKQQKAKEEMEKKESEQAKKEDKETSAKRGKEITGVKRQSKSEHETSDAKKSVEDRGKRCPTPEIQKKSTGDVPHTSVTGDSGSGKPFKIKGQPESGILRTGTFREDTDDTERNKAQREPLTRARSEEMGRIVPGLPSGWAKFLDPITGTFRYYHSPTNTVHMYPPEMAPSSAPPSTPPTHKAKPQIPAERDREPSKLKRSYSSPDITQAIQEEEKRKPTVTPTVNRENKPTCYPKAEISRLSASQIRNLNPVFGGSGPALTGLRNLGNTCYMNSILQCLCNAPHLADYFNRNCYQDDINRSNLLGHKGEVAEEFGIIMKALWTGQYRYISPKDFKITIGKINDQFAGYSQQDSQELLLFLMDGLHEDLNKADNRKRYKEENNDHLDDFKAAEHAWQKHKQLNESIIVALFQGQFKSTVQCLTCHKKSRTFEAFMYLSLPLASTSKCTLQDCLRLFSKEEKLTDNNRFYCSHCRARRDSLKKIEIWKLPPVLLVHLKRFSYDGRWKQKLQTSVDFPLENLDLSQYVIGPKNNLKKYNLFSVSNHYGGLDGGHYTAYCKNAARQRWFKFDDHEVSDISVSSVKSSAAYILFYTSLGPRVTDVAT
In short: as §1

[9] = target: USP9X (UniProt Q93008)
In short: as §1

[10] = target: UniProt O00487
Chain of UniProt O00487 (O00487 whole entry): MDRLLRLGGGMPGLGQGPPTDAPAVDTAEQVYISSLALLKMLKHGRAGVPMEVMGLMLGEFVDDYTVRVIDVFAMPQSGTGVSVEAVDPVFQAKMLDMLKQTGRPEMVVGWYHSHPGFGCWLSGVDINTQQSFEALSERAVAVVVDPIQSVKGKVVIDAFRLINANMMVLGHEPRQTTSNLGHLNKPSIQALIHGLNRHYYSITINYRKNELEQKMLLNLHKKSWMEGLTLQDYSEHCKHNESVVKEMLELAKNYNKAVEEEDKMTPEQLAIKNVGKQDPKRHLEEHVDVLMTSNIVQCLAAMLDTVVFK
In short: as §1

Measured: log2 ratio of Biotin-Ahx-Ub-VS probe labelling

O=C(CCl)N1CCc2ccccc2C(O)C1 (stereo not given)
inactive: [1] 0.325 | [2] -0.184 | [3] 0.0442 | [4] -0.682 | [5] -0.103 | [6] 0.265 | [7] -0.687 | [8] -0.372 | [9] -0.333 | [10] -0.0272
